In PubChem BioAssay (NCI):
Compounds without any hit were thinned out: in the full panel of roughly 83,000, 20% have a hit.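 Values shown are percent growth following 48 h exposure of cells in 96-well plates to a single concentration of compound; below 10 was considered active.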 A number with no mark means an inactive call. Activity calls are given as the source filed them.

tested on: HL-60(TB) leukemia; assay: NCI-60 one-dose screen, 48 h (100 = growth as untreated, 0 = no growth, -100 = all killed); settings: 10 µM unless noted

Row | SMILES | growth
1 | COc1ccc(/C(=C\c2ccc3c(c2)OCO3)C(=O)Nc2nc3ccccc3s2)cc1OC | 92%
2 | CCOc1nc(-c2ccccc2)cc2c(O)c(C(=O)NN)[nH]c(=O)c12 | 151%
3 | Cc1ccc(-c2cnc3sc(C(=O)NCCc4ccccc4)c(C)n23)cc1 | 97.9%
4 | CC(=O)OC1CC2C(C)(C)CCC[C@]2(C)C2=C1C(O)=C(C(C)C)C(=O)C2=O (stereo not given in full) | 3.12% (active)
5 | CCCCn1c(C)nc2cc(Nc3nc(N4CCCCC4)nc4nc[nH]c34)ccc21 | 78.4%
6 | Cc1ccc(S(=O)(=O)OC[C@]23CCC(C)(C)C[C@H]2C2=CC[C@@H]4[C@@]5(C)CCCNC(C)(C)[C@@H]5CC[C@@]4(C)[C@]2(C)CC3)cc1 | 24.5%
7 | Nc1nc(Cl)c2c(C(F)(F)F)cn(CC3CCNCC3)c2n1 | 25.5%
8 | CC1(C)CC2=C3C=C[C@@H]4[C@@]5(C)CC[C@H](O)C(C)(C)[C@@H]5CC[C@@]4(C)[C@]3(C)CC[C@@]2(C(=O)O)CC1=O | 39%
9 | Cc1ccc(NC2CC(=O)N(c3c(C)cc(C)cc3C)C2=O)c(C)c1 (stereo not given) | 102%
10 | O=c1[nH]nc(-c2ccccc2)c2c(-c3ccccc3)onc12 | -34% (active)
11 | COc1ccc(/C=C(\C#N)c2ccc(OC)cc2)cc1 | 50.9%
12 | O=Nc1c(-c2c(O)[nH]c3ccc([N+](=O)[O-])cc23)[nH]c2ccc(O)cc12 | 3.67% (active)
13 | O=C(Nc1ccc(Cl)c(Cl)c1)NC(CO)(CO)CO | 102%
14 | CCOc1ccc2c(c1)CN(Cc1ccc(Cl)cc1)CO2 | 94.9%
15 | Cc1ccc(NC(=O)CCl)cc1Cl | 106%
16 | Cc1ccc2[nH]cc(-c3nc(-c4cn(C)c5ncccc45)cs3)c2c1 | 63.7%
17 | CCCCO[C@@H]1C=C2[C@H]3CC(C)(C)C(=O)C[C@]3(C(=O)O[C@@H]3O[C@H](CO[C@@H]4O[C@H](CO)[C@@H](OC5OC(C)C(O)C(O)C5O)[C@H](O)[C@H]4O)[C@@H](O)[C@H](O)[C@H]3O)CC[C@@]2(C)[C@]2(C)CC[C@H]3C(C)(C)C(=O)CC[C@]3(C)[C@@H]12 (stereo not given in full) | 49.2%
18 | O=[N+]([O-])c1cc(NS(=O)(=O)c2ccccc2)ccc1NS(=O)(=O)c1ccccc1 | 113%
19 | CN(C)CCN(Cc1ccccc1)c1ccccc1 | 86.6%
20 | COCCNC1=C(Cl)C(=O)c2ccccc2C1=O | 110%
21 | COc1cc(-c2ccc(N=Nc3c(O)c(C(=O)Nc4ccccc4OC)cc4ccccc34)c(OC)c2)ccc1N=Nc1c(O)c(C(=O)Nc2ccccc2OC)cc2ccccc12 | 79.2%
22 | CCOC(=O)c1nn(C2CCCCO2)c2ccc(NC(=O)Cn3nnc4ccccc43)cc12 (stereo not given) | 98.8%
23 | CC(C)(C)N1CC(OC(N)=O)C1 | 110%
24 | N#Cc1nc(-c2ccc(Cl)cc2)oc1S(=O)(=O)N1CCN(c2ccc(F)cc2)CC1 | 66.3%
25 | O=C1NC(=O)c2cc([N+](=O)[O-])cc3cccc1c23 | 135%
